# Reference: the supplement of paper PMC10849652
# About 8,800 targets were measured; listed, in parts, are those with a hit and a random draw of the rest. About 0.5% of all pairs of compound and target were hits. Values without a mark were called inactive.
# Experiments:
# Assay in all cases: log2 fold change, soluble protein after heating vs DMSO (PISA); higher = thermal stabilisation; K562 lysate, 10 uM; active = over 0.2 and 3.5 SD of the protein, either way, in both replicates (recomputed)
# nilotinib = compound: Cc1cn(-c2cc(NC(=O)c3ccc(C)c(Nc4nccc(-c5cccnc5)n4)c3)cc(C(F)(F)F)c2)cn1 [nilotinib]
# Outline: (§1)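 Log-two fold change in thermal stability relative to solvent controls is reported from duplicates. For each sample, crude K562 extract from dounce-homogenised pellets in PBS pH 7.4 with 1 mM MgCl2, at 1 mg/mL protein, was treated with 10 μM compound for 30 min. Aliquots heated for 3 min across 48°C-58°C were pooled, brought to 0.5% NP-40 at 4°C and cleared at 21,000xg for 90 min. The supernatant was quantified by TMTpro 16plex LC-MS/MS with channel sums equalised.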
# [1] = compound: Cc1nc(Nc2n[nH]c3c2CN(C(=O)N[C@H](CN(C)C)c2ccccc2)C3(C)C)c2sccc2n1
# Outline: as §1
# dasatinib = compound: Cc1nc(Nc2ncc(C(=O)Nc3c(C)cccc3Cl)s2)cc(N2CCN(CCO)CC2)n1 [dasatinib]
# Outline: as §1
# [2] = compound: Cc1ncc(-c2ccnc(Nc3ccc(S(C)(=O)=O)cc3)n2)n1C(C)C
# Outline: as §1
# [3] = compound: Cn1cc(-c2ccc3c(c2)CCN3C(=O)Cc2cccc(C(F)(F)F)c2)c2c(N)ncnc21
# Outline: as §1
# quisinostat = compound: Cn1cc(CNCC2CCN(c3ncc(C(=O)NO)cn3)CC2)c2ccccc21 [quisinostat]
# Outline: as §1
# tipifarnib = compound: Cn1cncc1[C@@](N)(c1ccc(Cl)cc1)c1ccc2c(c1)c(-c1cccc(Cl)c1)cc(=O)n2C [tipifarnib]
# Outline: as §1
# [4] = compound: NC(=O)Nc1cc(-c2cccc(F)c2)sc1C(=O)N[C@H]1CCCNC1
# Outline: as §1
# [5] = compound: NC(=O)c1cnc(N[C@@H]2CCCC[C@@H]2N)nc1Nc1cccc(-n2nccn2)c1
# Outline: as §1
# [6] = compound: NC1(c2ccc(-c3nc4ccn5c(=O)[nH]nc5c4cc3-c3ccccc3)cc2)CCC1
# Outline: as §1
# Chain of UniProt Q5SZK8 (Q5SZK8 whole entry, looked up): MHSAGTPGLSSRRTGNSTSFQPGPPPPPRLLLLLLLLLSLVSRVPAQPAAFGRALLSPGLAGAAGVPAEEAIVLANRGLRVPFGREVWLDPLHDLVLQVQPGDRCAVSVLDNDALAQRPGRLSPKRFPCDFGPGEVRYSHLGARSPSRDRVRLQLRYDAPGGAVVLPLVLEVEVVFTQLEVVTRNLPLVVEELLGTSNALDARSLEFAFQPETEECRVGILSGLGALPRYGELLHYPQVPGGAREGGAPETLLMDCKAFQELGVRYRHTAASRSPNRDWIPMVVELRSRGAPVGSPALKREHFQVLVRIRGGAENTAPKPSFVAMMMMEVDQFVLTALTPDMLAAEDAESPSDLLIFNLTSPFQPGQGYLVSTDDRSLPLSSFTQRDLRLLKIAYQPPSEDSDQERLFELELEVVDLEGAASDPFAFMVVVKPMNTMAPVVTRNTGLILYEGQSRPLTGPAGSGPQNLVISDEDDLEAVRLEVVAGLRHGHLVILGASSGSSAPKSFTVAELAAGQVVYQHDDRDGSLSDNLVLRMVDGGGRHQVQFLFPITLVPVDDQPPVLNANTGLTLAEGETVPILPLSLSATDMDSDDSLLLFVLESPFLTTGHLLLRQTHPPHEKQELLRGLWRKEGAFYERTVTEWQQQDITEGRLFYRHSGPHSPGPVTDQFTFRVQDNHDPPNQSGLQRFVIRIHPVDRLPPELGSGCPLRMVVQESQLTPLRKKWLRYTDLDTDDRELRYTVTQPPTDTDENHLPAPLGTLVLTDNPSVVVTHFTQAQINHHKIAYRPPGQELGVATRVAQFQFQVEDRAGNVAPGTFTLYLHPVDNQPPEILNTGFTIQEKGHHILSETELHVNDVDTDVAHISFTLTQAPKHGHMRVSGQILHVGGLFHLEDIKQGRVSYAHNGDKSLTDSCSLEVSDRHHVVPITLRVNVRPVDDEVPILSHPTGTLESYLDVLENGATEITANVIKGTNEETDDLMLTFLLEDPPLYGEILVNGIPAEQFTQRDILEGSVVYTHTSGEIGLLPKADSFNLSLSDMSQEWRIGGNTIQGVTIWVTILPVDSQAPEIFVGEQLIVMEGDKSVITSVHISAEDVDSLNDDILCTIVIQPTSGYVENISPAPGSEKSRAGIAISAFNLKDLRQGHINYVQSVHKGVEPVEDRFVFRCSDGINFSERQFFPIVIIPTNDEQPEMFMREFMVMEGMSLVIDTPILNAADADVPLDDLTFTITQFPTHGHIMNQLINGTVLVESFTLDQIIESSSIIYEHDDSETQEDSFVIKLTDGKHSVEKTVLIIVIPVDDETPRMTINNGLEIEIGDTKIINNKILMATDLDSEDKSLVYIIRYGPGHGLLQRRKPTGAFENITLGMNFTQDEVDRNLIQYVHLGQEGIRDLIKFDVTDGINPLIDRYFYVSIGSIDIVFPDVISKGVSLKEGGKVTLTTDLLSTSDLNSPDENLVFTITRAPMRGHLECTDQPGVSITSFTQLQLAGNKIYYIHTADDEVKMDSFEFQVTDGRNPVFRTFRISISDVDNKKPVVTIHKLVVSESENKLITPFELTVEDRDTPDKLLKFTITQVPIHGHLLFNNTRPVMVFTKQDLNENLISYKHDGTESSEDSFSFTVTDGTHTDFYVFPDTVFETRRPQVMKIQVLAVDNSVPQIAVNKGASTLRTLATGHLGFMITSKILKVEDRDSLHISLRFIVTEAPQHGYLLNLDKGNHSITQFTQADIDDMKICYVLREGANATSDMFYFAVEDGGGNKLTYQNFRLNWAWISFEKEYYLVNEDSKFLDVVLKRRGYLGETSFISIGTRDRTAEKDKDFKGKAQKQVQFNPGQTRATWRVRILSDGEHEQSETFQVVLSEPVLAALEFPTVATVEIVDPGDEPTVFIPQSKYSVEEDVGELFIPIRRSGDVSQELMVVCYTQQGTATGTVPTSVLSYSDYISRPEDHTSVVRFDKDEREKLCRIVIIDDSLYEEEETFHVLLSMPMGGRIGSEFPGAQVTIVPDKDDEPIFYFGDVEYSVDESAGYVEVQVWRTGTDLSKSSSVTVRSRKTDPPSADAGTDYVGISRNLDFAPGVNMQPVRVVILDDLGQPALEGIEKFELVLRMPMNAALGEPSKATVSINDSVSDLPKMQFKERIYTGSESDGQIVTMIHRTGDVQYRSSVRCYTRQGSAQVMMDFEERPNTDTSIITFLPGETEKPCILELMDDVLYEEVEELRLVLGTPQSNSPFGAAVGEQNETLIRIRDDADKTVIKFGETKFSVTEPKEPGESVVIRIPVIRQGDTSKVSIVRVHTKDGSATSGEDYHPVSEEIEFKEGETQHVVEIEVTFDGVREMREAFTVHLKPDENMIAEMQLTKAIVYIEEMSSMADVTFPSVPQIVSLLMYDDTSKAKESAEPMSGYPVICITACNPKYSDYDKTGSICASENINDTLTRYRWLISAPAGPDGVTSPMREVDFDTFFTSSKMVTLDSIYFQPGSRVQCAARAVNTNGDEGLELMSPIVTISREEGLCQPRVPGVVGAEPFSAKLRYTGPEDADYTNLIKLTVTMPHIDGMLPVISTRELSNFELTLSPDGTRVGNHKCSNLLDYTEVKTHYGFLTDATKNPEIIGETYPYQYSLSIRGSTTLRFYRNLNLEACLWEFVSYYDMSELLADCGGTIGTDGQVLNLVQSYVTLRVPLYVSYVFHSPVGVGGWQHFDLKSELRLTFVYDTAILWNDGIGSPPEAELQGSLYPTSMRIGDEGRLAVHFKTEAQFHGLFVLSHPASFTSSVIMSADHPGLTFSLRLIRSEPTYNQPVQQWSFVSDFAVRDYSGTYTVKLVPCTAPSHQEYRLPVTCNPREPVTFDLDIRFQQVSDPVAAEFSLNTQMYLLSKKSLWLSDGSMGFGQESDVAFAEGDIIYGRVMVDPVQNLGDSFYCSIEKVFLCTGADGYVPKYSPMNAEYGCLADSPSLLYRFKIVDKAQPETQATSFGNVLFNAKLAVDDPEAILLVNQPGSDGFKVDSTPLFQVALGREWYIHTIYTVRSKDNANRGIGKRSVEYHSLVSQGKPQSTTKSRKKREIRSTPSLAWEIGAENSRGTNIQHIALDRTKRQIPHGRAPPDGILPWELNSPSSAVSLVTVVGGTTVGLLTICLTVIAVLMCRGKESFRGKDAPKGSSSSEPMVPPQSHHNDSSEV
# Chain of UniProt Q8N5C7 (Q8N5C7 whole entry, looked up): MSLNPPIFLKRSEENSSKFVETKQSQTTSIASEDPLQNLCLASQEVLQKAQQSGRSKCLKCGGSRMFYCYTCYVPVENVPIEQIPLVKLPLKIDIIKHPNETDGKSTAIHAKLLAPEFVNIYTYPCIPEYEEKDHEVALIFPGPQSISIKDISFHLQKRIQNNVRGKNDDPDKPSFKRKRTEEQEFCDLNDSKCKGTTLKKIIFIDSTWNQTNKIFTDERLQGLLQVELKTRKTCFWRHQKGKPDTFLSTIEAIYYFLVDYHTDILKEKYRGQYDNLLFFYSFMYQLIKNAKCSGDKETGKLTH
# Chain of UniProt Q9H4H8 (Q9H4H8 whole entry, looked up): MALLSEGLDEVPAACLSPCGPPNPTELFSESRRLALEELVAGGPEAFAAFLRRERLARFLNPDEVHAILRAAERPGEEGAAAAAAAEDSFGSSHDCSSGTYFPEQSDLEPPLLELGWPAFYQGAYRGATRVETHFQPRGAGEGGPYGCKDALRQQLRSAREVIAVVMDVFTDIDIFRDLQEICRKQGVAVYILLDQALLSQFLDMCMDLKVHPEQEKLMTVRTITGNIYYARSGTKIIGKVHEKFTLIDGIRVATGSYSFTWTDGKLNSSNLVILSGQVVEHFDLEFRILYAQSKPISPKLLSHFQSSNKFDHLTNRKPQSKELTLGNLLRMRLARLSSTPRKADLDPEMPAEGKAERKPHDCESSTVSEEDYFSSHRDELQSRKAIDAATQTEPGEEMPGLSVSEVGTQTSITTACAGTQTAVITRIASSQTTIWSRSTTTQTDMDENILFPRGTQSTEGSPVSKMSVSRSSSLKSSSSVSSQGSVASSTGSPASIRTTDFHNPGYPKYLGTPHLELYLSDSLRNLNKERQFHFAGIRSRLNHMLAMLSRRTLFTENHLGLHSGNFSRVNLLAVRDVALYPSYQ
# Chain of UniProt P02792 (P02792 whole entry, looked up): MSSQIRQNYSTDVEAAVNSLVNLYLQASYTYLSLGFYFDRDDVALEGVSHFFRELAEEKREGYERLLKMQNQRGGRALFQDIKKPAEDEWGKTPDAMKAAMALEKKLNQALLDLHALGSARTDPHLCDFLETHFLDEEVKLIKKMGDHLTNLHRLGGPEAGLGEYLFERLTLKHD
# Chain of UniProt Q9UK97 (Q9UK97 whole entry, looked up): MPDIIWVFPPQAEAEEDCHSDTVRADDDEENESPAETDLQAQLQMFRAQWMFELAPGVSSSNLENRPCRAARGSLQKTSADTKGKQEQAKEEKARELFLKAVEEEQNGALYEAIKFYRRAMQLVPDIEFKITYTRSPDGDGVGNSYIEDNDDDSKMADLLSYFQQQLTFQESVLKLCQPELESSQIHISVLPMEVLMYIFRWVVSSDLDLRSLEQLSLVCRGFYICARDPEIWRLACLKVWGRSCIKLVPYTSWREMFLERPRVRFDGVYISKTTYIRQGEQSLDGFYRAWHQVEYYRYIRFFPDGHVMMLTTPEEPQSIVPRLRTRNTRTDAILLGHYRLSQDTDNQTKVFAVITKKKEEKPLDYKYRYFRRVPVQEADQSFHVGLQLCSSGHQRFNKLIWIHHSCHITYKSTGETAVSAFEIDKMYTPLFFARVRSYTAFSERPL
# Chain of UniProt Q8WWZ3 (Q8WWZ3 whole entry, looked up): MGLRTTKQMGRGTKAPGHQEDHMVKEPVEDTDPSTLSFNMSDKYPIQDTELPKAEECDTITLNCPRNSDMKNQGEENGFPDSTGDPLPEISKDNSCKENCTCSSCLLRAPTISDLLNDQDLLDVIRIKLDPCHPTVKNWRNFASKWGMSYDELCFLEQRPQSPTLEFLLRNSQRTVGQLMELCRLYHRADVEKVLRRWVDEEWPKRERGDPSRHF
# Chain of UniProt P54852 (P54852 whole entry, looked up): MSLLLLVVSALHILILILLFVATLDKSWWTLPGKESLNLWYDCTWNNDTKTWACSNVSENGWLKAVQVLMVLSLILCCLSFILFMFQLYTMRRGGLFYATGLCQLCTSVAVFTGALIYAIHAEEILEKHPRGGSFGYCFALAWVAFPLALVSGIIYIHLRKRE
Target,log2 fold change (nilotinib),log2 fold change [1],log2 fold change (dasatinib),log2 fold change [2],log2 fold change [3],log2 fold change (quisinostat),log2 fold change (tipifarnib),log2 fold change [4],log2 fold change [5],log2 fold change [6]
FREM2 (UniProt Q5SZK8),-0.108,0.041,-0.071,-0.113,-0.014,-0.223,-0.168,0.048,0.059,0.04
EHD2 (UniProt Q9NZN4),0.007,-0.02,-0.018,0.019,-0.084,-0.074,-0.047,0.09,0.029,-0.042
FBXO30 (UniProt Q8TB52),0.015,-0.032,0.012,0.067,0.02,0.001,0.012,-0.008,-0.017,0.005
GCN1 (UniProt Q92616),0.015,-0.017,-0.071,0.001,0.066,-0.072,-0.01,0.047,0.001,-0.037
EIF2B4 isoform 2 (UniProt Q9UI10),-0.002,0.004,-0.022,0.003,0.011,0,0.037,0.074,-0.003,0.002
FOXJ3 (UniProt Q9UPW0),0.156,-0.053,-0.013,-0.008,-0.063,-0.055,-0.017,0.042,0.017,-0.115
"EEF1A1, A0A087WVQ9",0.124,0.012,0.006,0.044,0.002,-0.025,-0.001,0.024,0.013,0.016
FBXO9 (UniProt Q9UK97),-0.076,0.003,0.059,0.02,0.021,-0.045,-0.092,0.177,0.127,0.127
ESPL1 (UniProt Q14674),-0.013,0.006,0.044,0.054,0.02,0.066,-0.024,0.021,-0.014,-0.055
FAM120B (UniProt Q96EK7),-0.067,-0.017,-0.033,-0.008,0.017,-0.062,0.05,0.015,-0.029,-0.048
FNBP1L (UniProt Q5T0N5),-0.076,0.03,-0.131,0.007,-0.051,-0.068,-0.016,0.018,-0.004,0.025
"EED, A0A5F9ZI63",-0.019,0.035,-0.022,-0.005,-0.027,0,0.006,0.026,-0.006,-0.015
ERBIN isoform 8 (UniProt Q96RT1),0.012,-0.027,0.051,-0.015,0.018,-0.029,-0.005,0.018,0,0.001
GEMIN5 (UniProt Q8TEQ6),-0.003,-0.001,-0.046,0.001,0.037,-0.102,0.015,0.031,0.003,-0.027
ERLIN1 (UniProt O75477),0.011,-0.031,-0.01,-0.034,0.033,0.107,0.049,-0.047,-0.009,0.035
EDC4 (UniProt Q6P2E9),0,0.007,-0.058,0.007,-0.002,-0.071,-0.001,0.01,0.027,0.011
FTSJ3 (UniProt Q8IY81),0.001,-0.025,0.021,0.016,-0.001,0.066,-0.046,0.047,0.033,-0.015
EXOC5 (UniProt O00471),0.008,-0.025,-0.063,-0.003,0.047,-0.044,0.006,0.014,0.01,0.002
FAM83D (UniProt Q9H4H8),-0.042,0.004,-0.026,0.008,-0.033,-0.061,-0.02,-0.019,0.05,0.01
FUBP3 (UniProt Q96I24),-0.201,-0.016,-0.094,0.012,0.01,-0.029,-0.009,0.043,-0.005,0.032
ENO1 isoform 2 (UniProt P06733),0.01,-0.009,0.021,-0.036,-0.012,-0.038,0.035,-0.007,-0.008,0.004
GBF1 (UniProt Q92538),-0.021,0.02,-0.088,0.027,0.021,-0.04,-0.003,0.054,0.018,-0.034
EMP3 (UniProt P54852),0.007,0.094,-0.046,0.02,-0.046,-0.144,0.031,0.013,-0.035,-0.008
"EPB41, A0A2R8Y6D0",-0.033,0.312,0.091,-0.044,-0.021,-0.017,-0.055,0.043,-0.042,-0.054
GAPVD1 isoform 6 (UniProt Q14C86),0.006,0.005,-0.05,-0.005,0.044,-0.029,-0.02,0.032,0.013,0.026
EWSR1 isoform 5 (UniProt Q01844),-0.766 (active),0.019,0.004,0.036,-0.049,-0.025,0.082,0.013,-0.002,0.024
FTL (UniProt P02792),-0.039,0.035,-0.03,-0.038,-0.012,0.043,0.017,0.091,0.009,0.06
FAM118B (UniProt Q9BPY3),-0.018,0.002,-0.039,-0.009,-0.008,-0.06,-0.015,0.021,0.032,-0.007
DTWD1 (UniProt Q8N5C7),0.007,-0.039,-0.034,0.01,-0.02,-0.067,-0.007,0.002,-0.008,0.049
EDARADD (UniProt Q8WWZ3),0.076,-0.036,-0.004,0.008,0.023,0.07,0.065,-0.05,-0.032,0.019
